Screening results from PubChem.
Many of the other results were omitted from the sample, so hits are more common in it than they were.
ERp5 block – inhibitors of ERp5-driven insulin aggregation, primary screen, biochemical, turbidity, absorbance 650 nm, single point; Protein disulfide-isomerase A6 (Homo sapiens), Q15084; 90 min; inhibition, % at 9.99 µM; 350,000 tested, 0.05% active; AID 651711, 2012;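 active = mean replicate inhibition above about 25%, with every replicate also reaching it, limit read from the data, passing the limit was not always enough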
ERAP1 HTS inh – human ERAP1 aminopeptidase inhibitors, primary screen, biochemical, single point, plate reader; 340,000 tested, 0.15% active; AID 652197, 2013; inhibition, % at 10.7 µM; recombinant ERAP1, Leu-AMC fluorescence, 60 min; Endoplasmic reticulum aminopeptidase 1 (Homo sapiens), Q9NZ08;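 active = mean replicate inhibition of at least 30%, or all replicates individually reaching that 30% level; inactive = mean below 30% and not every replicate reaching it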
HDAC3 inh – HDAC3 deacetylase inhibitors, primary screen, biochemical, fluorescence, cell-free homogeneous; Histone deacetylase 3 (Homo sapiens), O15379; recombinant HDAC3, fluorogenic peptide/trypsin coupled; inhibition, % at 8.3 µM; 320,000 tested, 0.15% active; AID 2718, 2010; in the data active = inhibition above about 26%, passing the limit was not always enough
Target sequence (O15379 whole entry, looked up): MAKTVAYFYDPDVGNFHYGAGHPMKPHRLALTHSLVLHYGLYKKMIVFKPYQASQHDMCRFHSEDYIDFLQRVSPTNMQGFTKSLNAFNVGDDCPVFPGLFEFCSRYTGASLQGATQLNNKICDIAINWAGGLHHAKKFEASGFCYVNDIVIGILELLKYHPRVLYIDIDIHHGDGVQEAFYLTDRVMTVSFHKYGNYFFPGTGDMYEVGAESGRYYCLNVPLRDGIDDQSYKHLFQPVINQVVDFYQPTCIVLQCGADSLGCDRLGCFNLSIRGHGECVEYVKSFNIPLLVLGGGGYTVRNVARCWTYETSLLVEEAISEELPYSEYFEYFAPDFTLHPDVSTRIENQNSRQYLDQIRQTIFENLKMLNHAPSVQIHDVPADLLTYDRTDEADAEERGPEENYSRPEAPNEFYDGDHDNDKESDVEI
SIRT5 inh – SIRT5 desuccinylase inhibitors, primary screen, biochemical, fluorescence imaging, single point, set 5. Purified SirT5, succinyl-peptide AMC, trypsin-coupled fluorescence. inhibition, % at 15 µM. NAD-dependent protein deacylase sirtuin-5, mitochondrial (Homo sapiens), Q9NXA8. 330,000 tested, 1.1% active; in the data active = inhibition above about 15%
PDI turbidity – inhibitors of human PDI, primary screen, biochemical, turbidity, single point, plate reader | PDI insulin aggregation turbidity, A650, 90 min | AID 588391, 2011 | Protein disulfide-isomerase (Homo sapiens), P07237 | inhibition, % at 10 µM | 350,000 tested, 0.052% active;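 active = mean inhibition across replicates of 30% or more, whatever share of single replicates reach that level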
Large screens that a line does not name were inactive; ! = repeats disagree.

C[C@H](CO)N1C[C@H](C)[C@H](CN(C)Cc2ccncc2)Oc2ccc(NC(=O)NC3CCCCC3)cc2CC1=O	none (no result: HDAC3 inh, PDI turbidity)
COC(CNC(=O)c1ccc2c(=O)n(Cc3ccc4c(c3)OCO4)c(=S)[nH]c2c1)OC	SIRT5 inh 16
CN(C)CCCNC(=O)C[C@@H]1C=C[C@H](NS(=O)(=O)c2ccccc2)[C@@H](CO)O1	SIRT5 inh 15 (no result: HDAC3 inh, PDI turbidity)
Cc1ccccc1-c1nc(CS(=O)(=O)CC(=O)NCCCN2CCCC2)c(C)o1	SIRT5 inh 16.6 (no result: PDI turbidity)
O=C(c1cccs1)c1coc2ccc(O)c(CN3CCOCC3)c12	SIRT5 inh 29.1
C/C=C/c1ccc([C@@H]2[C@@H](CO)N3CCCCN(S(=O)(=O)c4ccc(F)cc4)C[C@H]23)cc1	none (no result: HDAC3 inh, PDI turbidity)
CN(CCOc1ccccc1)C(=O)c1cc([N+](=O)[O-])cc([N+](=O)[O-])c1	SIRT5 inh 27
CO[C@@H]1CN(C)C(=O)c2ccc(NC(=O)Cc3ccccc3)cc2OC[C@@H](C)N(CC2CC2)C[C@H]1C	none (no result: HDAC3 inh, PDI turbidity)
CCCCn1c(-c2csc(C(C)C)c2)n[nH]c1=S	SIRT5 inh 17
CC1=CC(C)C2(COC(c3ccc[n+](C)c3)OC2)C(C)C1 (stereo not drawn)	ERAP1 HTS inh 106 (no result: HDAC3 inh)
COc1ccccc1-c1cc(C(F)(F)F)nc(S(=O)(=O)CCCC(=O)Nc2cc(C)on2)n1	none (no result: ERp5 block, ERAP1 HTS inh, SIRT5 inh)
C[C@H]1CN([C@@H](C)CO)S(=O)(=O)c2ccc(-c3cccc(F)c3)cc2O[C@H]1CN(C)C	none (no result: HDAC3 inh, PDI turbidity)
C[C@@H]1CN([C@@H](C)CO)C(=O)c2cc(NS(=O)(=O)c3cn(C)cn3)ccc2O[C@@H](C)CCCCO[C@@H]1CN(C)Cc1ccc(C(F)(F)F)cc1	SIRT5 inh 15 (no result: HDAC3 inh, PDI turbidity)
COC1OC(c2ccccc2)=C(c2ccc(C(N)=O)cc2)c2ccc(F)cc21 (stereo not drawn)	SIRT5 inh 36 (no result: HDAC3 inh, PDI turbidity)
O=S(=O)(NCC[C@H]1CC[C@H](NS(=O)(=O)c2cccc(Cl)c2)[C@H](CO)O1)c1cccc(F)c1	none (no result: HDAC3 inh, PDI turbidity)
COC(=O)Nc1ccc(Cn2cc(C(F)(F)F)ccc2=O)cc1	SIRT5 inh 17
C[C@@H]1CCCCO[C@H](CN(C)C(=O)Nc2cccc3ccccc23)[C@@H](C)CN([C@@H](C)CO)C(=O)c2cc(NS(=O)(=O)c3ccccc3)ccc2O1	SIRT5 inh 15 (no result: HDAC3 inh, PDI turbidity)
COc1ccc2c3c(n(C)c2c1)[C@@H](CO)N(C(=O)C1CCCCC1)CC31CCN(C(=O)c2ccncc2)CC1	none (no result: HDAC3 inh, SIRT5 inh, PDI turbidity)
CC(C)CC#Cc1ccc2c(c1)O[C@H](CN(C)Cc1ccc(C(=O)O)cc1)[C@@H](C)CN([C@H](C)CO)S2(=O)=O	SIRT5 inh 29 (no result: ERAP1 HTS inh, HDAC3 inh, PDI turbidity)
Nc1ccc(NC(=O)c2ccc(C(=O)Nc3ccc(N)cc3)cc2)cc1	none
O=C(NC[C@@H]1[C@@H](c2ccccc2)[C@@H](CO)N1C(=O)Cc1cccnc1)C1CC1	SIRT5 inh 17 (no result: HDAC3 inh, PDI turbidity)
C[C@H]1CN([C@@H](C)CO)C(=O)Cc2cc(NC(=O)Nc3ccc4c(c3)OCO4)ccc2O[C@H]1CN(C)C(=O)NC1CCCCC1	none (no result: HDAC3 inh, PDI turbidity)
C[C@H](CO)N1C[C@H](C)[C@H](CN(C)Cc2cccnc2)Oc2cc(C#CC3CCCCC3)ccc2S1(=O)=O	SIRT5 inh 12 (no result: HDAC3 inh, PDI turbidity)
CO[C@H]1CN(C)C(=O)c2cc(NC(=O)Nc3ccccc3F)ccc2OC[C@@H](C)NC[C@H]1C	none (no result: HDAC3 inh, PDI turbidity)
CO[C@@H]1CN(C)C(=O)c2cc(NC(=O)C3CCC3)ccc2OC[C@H](C)N(CC2CCCCC2)C[C@H]1C	none (no result: HDAC3 inh, PDI turbidity)
C[C@@H]1CCCCO[C@H](CN(C)Cc2ccc(C(F)(F)F)cc2)[C@@H](C)CN([C@H](C)CO)C(=O)c2cc(NS(=O)(=O)c3cccs3)ccc2O1	none (no result: HDAC3 inh, PDI turbidity)
COc1ccc(NC(=O)Nc2ccc3c(c2)[C@H]2C[C@@H](CC(=O)NCc4ccccc4F)O[C@@H](CO)[C@H]2O3)cc1	none (no result: HDAC3 inh, PDI turbidity)
COc1cccc(-c2cn(CC[C@H]3CC[C@H](NS(=O)(=O)Cc4ccccc4)[C@@H](CO)O3)nn2)c1	none (no result: HDAC3 inh, PDI turbidity)
CCCCCCc1c(C)c2ccc(OCC(=O)N[C@@H](Cc3ccccc3)C(=O)O)cc2oc1=O	ERAP1 HTS inh 32 (no result: SIRT5 inh, PDI turbidity)
CCCn1c2ccc(C)cc2c2nnc(SCCN3CCOCC3)nc21	none
C/C=C/c1ccc([C@@H]2[C@@H](CN(CC(C)C)C(C)=O)N(C(C)=O)[C@H]2CO)cc1	none (no result: HDAC3 inh, PDI turbidity)
COc1ccccc1C(=O)Nc1ccc2c(c1)OC[C@@H](C)N(C(C)=O)C[C@H](C)[C@@H](OC)CN(C)C2=O	none (no result: ERAP1 HTS inh, HDAC3 inh, PDI turbidity)
O=C(N[C@@H]1CC[C@@H](CCn2cc(-c3ccc(F)cc3)nn2)O[C@@H]1CO)c1cnccn1	SIRT5 inh 15 (no result: HDAC3 inh, PDI turbidity)
O=C(C[C@@H]1C[C@H]2c3cc(NC(=O)Nc4ccccc4)ccc3O[C@H]2[C@@H](CO)O1)NCC(F)(F)F	none (no result: HDAC3 inh, PDI turbidity)
Cc1cc(C)cc(Cn2cc(CN3CC(N4CCN(CCO)CC4)CS3(=O)=O)nn2)c1 (stereo not drawn)	SIRT5 inh 29 (no result: ERAP1 HTS inh, HDAC3 inh, PDI turbidity)
CC(C)C1C(=O)N(Cc2cn(Cc3ccco3)nn2)CCS(=O)(=O)N1Cc1ccc(-c2ccc(F)cc2)cc1 (stereo not drawn)	SIRT5 inh 25 (no result: ERAP1 HTS inh, HDAC3 inh)
Cc1ccc(Cc2c(-c3ccc(F)cc3)nc3cc(C)ccn23)cc1	SIRT5 inh 15 (no result: HDAC3 inh)
COc1ccc(S(=O)(=O)N(C)C[C@@H]2OCCCC[C@@H](C)Oc3ccc(NS(=O)(=O)c4ccc(F)cc4)cc3C(=O)N([C@@H](C)CO)C[C@@H]2C)cc1	SIRT5 inh 20.0 (no result: HDAC3 inh, PDI turbidity)
CC(C)CC#Cc1ccc2c(c1)O[C@@H](CN(C)Cc1ccc(F)cc1)[C@H](C)CN([C@H](C)CO)S2(=O)=O	none (no result: HDAC3 inh, PDI turbidity)
COc1ccc(OCC(=O)Nc2ccc(C(=O)Nc3ccccc3C(=O)O)cc2)cc1	SIRT5 inh 23
O=C(Cc1c[nH]c2ccccc12)N1CCN(S(=O)(=O)c2ccc(Cl)cc2)CC1	none (no result: HDAC3 inh)
COc1ccc2c3c(n(C)c2c1)[C@@H](CO)N(S(C)(=O)=O)CC31CCN(Cc2cccnc2)CC1	none (no result: HDAC3 inh, SIRT5 inh, PDI turbidity)
O=C(CCN1CCCCC1)N[C@H]1CC[C@@H](CCn2cc(-c3ccc(F)cc3)nn2)O[C@H]1CO	SIRT5 inh 23 (no result: HDAC3 inh, PDI turbidity)
COc1ccccc1-c1ccc2c(c1)O[C@@H](CN(C)S(=O)(=O)c1ccc(F)cc1)[C@H](C)CN([C@@H](C)CO)S2(=O)=O	none (no result: HDAC3 inh, PDI turbidity)
